Bioassay records as filed in PubChem.
A selection: hits, their analogues and other compounds. The true share with any hit is near 3.1%.
Casp6 inh: blocks human caspase-6 cleavage activity. P55212. purified caspase-6, Z-VEID-R110 cleavage fluorescence. inhibition, % at 12.5 µM. 0.53% of 350,000 active. AID 686996;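 active = mean inhibition across replicates at least about 35%, with every replicate also reaching that limit, limit read from the data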;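 note: 0% = median of neutral control wells and 100% = no fluorescence left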
ERAP1 HTS inh: ERAP1 (human) enzyme inhibition; Q9NZ08; recombinant ERAP1, Leu-AMC fluorescence, 60 min; inhibition, % at 10.7 µM; 0.15% of 340,000 active; AID 652197;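 active = mean replicate inhibition of at least 30%, or all replicates individually reaching that 30% level; inactive = mean below 30% and not every replicate reaching it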;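 note: 0% = neutral control wells and 100% = L-leucinethiol positive control wells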
FGF22 binding: binders of recombinant human FGF22 by thermal shift; SYPRO orange fluorescence; percent of sucrose octasulfate shift, DMSO zero; activity (Tm shift, normalised), % at 9.99 µM; 1.5% of 340,000 active; AID 651658;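 active = mean Tm shift, scaled 0 neutral to 100 positive control, at about 1.3% or above, every replicate too, limit read from the data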
Target sequence (Q9HCT0 whole entry, looked up): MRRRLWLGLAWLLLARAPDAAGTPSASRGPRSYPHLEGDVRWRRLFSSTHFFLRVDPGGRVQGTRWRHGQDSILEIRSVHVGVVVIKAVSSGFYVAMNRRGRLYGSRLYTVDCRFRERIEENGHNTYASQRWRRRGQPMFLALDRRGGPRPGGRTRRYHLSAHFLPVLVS
SIRT5 inh: sirtuin-5 (human) deacylase inhibition | Q9NXA8 | Purified SirT5, succinyl-peptide AMC, trypsin-coupled fluorescence | inhibition, % at 15 µM | 1.1% of 330,000 active | AID 652115; in the data active = inhibition above about 15%
Target sequence (Q9NXA8 whole entry, looked up): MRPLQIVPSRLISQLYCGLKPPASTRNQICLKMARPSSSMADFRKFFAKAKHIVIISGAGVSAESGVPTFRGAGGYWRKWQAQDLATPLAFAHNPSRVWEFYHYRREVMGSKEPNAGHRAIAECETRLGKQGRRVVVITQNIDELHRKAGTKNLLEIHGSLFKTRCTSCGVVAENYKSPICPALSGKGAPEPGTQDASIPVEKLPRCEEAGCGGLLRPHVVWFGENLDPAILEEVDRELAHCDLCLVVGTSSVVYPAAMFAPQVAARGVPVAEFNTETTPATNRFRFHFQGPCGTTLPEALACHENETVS
* = called active by the depositor; nt = not tested or not shown.

SMILES | Casp6 inh | ERAP1 HTS inh | FGF22 binding | SIRT5 inh
CC[C@@H](C)C(NC(=O)OC(C)(C)C)c1cn([C@@H](Cc2cc3ccccc3[nH]2)C(=O)N2CCN(C(=O)OC(C)(C)C)CC2)nn1 (stereo not given in full) | 2 | nt | 0 | nt
C[C@H]1CN([C@@H](C)CO)C(=O)c2c(c3ccccc3n2C)-c2ccccc2CO[C@H]1CN(C)S(=O)(=O)c1ccc(F)cc1 | 0 | -1 | 0 | 21*
O=C(Cc1ccc(Cl)c(Cl)c1)Nc1cccc2ncccc12 | 4 | -1 | 43* | -4
O=C(NCc1ccccc1Cl)c1ccc2nc[nH]c2c1 | 39* | 2 | 0 | 0
COc1cc(/C=C2\S/C(=N/S(=O)(=O)Cc3ccccc3)NC2=O)c([N+](=O)[O-])cc1OC | 13 | 2 | 1 | 3
NCCN1CCN(CC(=O)N2c3ccccc3C(=O)Nc3cccnc32)CC1 | -25 | 3 | 0 | -2
O=C(C[C@H]1CC[C@@H]2[C@H](COC[C@@H](O)CN2C(=O)Nc2ccccc2)O1)NCc1ccncn1 | -2 | 0 | 0 | -1
Cc1ccc(S(=O)(=O)Nc2ccc3c(c2)C(=O)N([C@@H](C)CO)C[C@H](C)[C@@H](CN(C)C(=O)Nc2cccc4ccccc24)OCCCC[C@@H](C)O3)cc1 | 3 | 3 | 0 | 16*
CCC(=O)N(C)C[C@@H]1[C@@H](c2ccc(-c3ccccc3F)cc2)[C@H](CO)N1C(C)=O | 6 | -2 | -1 | 22*
O=C(N/N=C/c1coc2ccccc2c1=O)c1cc(Br)ccc1O | 43* | 0 | 0 | 2
Cc1cc(OCc2cc(C(=O)NC(C)c3cnn(C)c3)no2)cc(C)c1Cl (stereo not given) | 5 | 5 | 0 | nt
C[C@@H]1CN([C@H](C)CO)C(=O)c2c(c3ccccc3n2C)-c2ccccc2CO[C@H]1CN(C)S(=O)(=O)c1ccc([N+](=O)[O-])cc1 | -2 | -1 | -1 | 32*
CC(=O)NC1C(=O)N(CCN2CCOCC2)c2ccc(Cl)cc21 (stereo not given) | 40* | 20 | 0 | -2
Cc1oc(-c2cccc(C(F)(F)F)c2)nc1CN1CCN(c2ccccn2)CC1 | -3 | 12 | 43* | 7
C[C@@H]1CN([C@@H](C)CO)C(=O)c2cccc(NC(=O)C3CCCCC3)c2O[C@H]1CN(C)Cc1ccc(C(F)(F)F)cc1 | 1 | 0 | -1 | 6
Cc1ccc(OCCSc2nc3ccccc3n2CCC(=O)O)cc1 | 2 | -2 | 0 | 21*
COC(=O)/C(=C\c1ccc(O)cc1)c1nc2ccccc2[nH]1 | -2 | -3 | 44* | -4
C[C@H](CO)N1C[C@H](C)[C@@H](CN(C)S(=O)(=O)c2ccc(Cl)cc2)OCCCC[C@H](C)Oc2ccc(NC(=O)NC3CCCCC3)cc2C1=O | -1 | 0 | 0 | 11
O=C(Nc1ccccc1)C1CCCN(C(=O)c2ccc(Cl)cc2)C1 (stereo not given) | 2 | -4 | 43* | -4
COc1ccc(NC(=O)Nc2ccc3c(c2)C(=O)N([C@H](C)CO)C[C@H](C)[C@H](CN(C)C(=O)Nc2ccc(C(F)(F)F)cc2)OCCCC[C@H](C)O3)cc1 | -2 | -4 | 1 | 3
O=C(COC(=O)c1ccc([N+](=O)[O-])o1)NC1CCCC1 | 10 | -2 | 0 | -3
Cc1ccc(NC(=S)Nc2ccc(F)cc2)c(C)c1 | 1 | 3 | 44* | 1
CCc1cc(=O)oc2cc(OC(=O)CN3C(=O)NC4(CCCC4)C3=O)ccc12 | 1 | -67 | 0 | -151
CCCC#Cc1cnc2c(c1)C(=O)N([C@@H](C)CO)C[C@@H](C)[C@@H](CN(C)C(=O)c1ccc3c(c1)OCO3)O2 | -7 | 0 | 0 | 1
C[C@H]1CN([C@@H](C)CO)S(=O)(=O)c2ccc(C#CC3(O)CCCC3)cc2O[C@H]1CN(C)C(=O)Cc1cccnc1 | 2 | -2 | 0 | -1
SMILES | Casp6 inh | ERAP1 HTS inh | FGF22 binding | SIRT5 inh
Cc1cc(C)n2nc(C(=O)OCC(=O)c3c[nH]c4ccccc34)nc2n1 | 2 | 0 | 44* | -3
CCN(CC(=O)Nc1c(F)cccc1F)C(=O)CN1C(=O)c2ccccc2C1=O | 4 | 2 | 0 | -5
CCNC(=O)C[C@@H]1CC[C@@H]2[C@H](COC[C@H](O)CN2C(=O)C2CC2)O1 | -1 | 2 | 0 | -1
COc1ccc(N(C)S(=O)(=O)c2ccc(Cl)c(C(=O)NCCc3ccc(Cl)cc3)c2)cc1 | 2 | 1 | 43* | -1
Nc1nc2ccccc2n1C(=O)c1ccccc1 | 1 | -5 | 43* | 0
CNC(=O)C[C@@H]1CC[C@@H]2[C@@H](COc3ccc(NC(=O)NC(C)C)cc3C(=O)N2C)O1 | nt | nt | 0 | nt
COc1cc(/C=C2\CC/C(=C\c3cc(OC)c(O)c(OC)c3)C2=O)cc(OC)c1O | 49* | -5 | 0 | 3
COc1ccc(NC(=O)Nc2ccc3c(c2)CC(=O)N([C@@H](C)CO)C[C@H](C)[C@@H](CN(C)S(=O)(=O)c2ccc(OC)cc2)O3)cc1 | -1 | 0 | 0 | 1
OC(CN1CCCCC1)c1ccc(Br)cc1 (stereo not given) | -1 | 3 | 44* | nt
CC(C)c1ccc(CC(NC(=O)c2ccccc2)C(=O)NCC(=O)O)cc1 (stereo not given) | 0 | 4 | 43* | 3
C/C(N)=C(/C#N)C(=O)CSc1nc2cc(Cl)ccc2c(=O)n1Cc1ccco1 | -1 | -8 | 0 | 2
C[C@@H]1CN([C@@H](C)CO)C(=O)c2cc(-c3ccc(C#N)cc3)cnc2O[C@@H]1CN(C)CC1CCOCC1 | -4 | 9 | 0 | 38*
C[C@H]1CCCCO[C@H](CN(C)C(=O)CCCN(C)C)[C@@H](C)CN([C@@H](C)CO)C(=O)c2cc(NC(=O)c3ccccc3)ccc2O1 | -19 | -9 | 0 | 0
COc1ccc(OC)c(C(c2c(C)[nH][nH]c2=O)c2c(C)[nH][nH]c2=O)c1 | 5 | 2 | -1 | 1
CNC[C@@H]1Oc2ccc(NS(=O)(=O)c3ccc(Cl)cc3)cc2CC(=O)N([C@@H](C)CO)C[C@H]1C | 0 | 0 | 0 | -3
Cc1cccc(NC(=O)CCc2nc3sc4c(c3c(=O)[nH]2)CCCC4)n1 | 5 | -6 | nt | 4
O=C(Nc1cc(C(=O)Nc2ccccc2C(=O)O)cc(C(=O)Nc2ccccc2C(=O)O)c1)c1ccccc1 | 3 | 0 | nt | 25*
Cc1cc(Cc2cc(C)c(N)cc2C)c(C)cc1N | -6 | 5 | 42 | 21*
CO[C@H]1CN(C)C(=O)c2ccc(NC(C)=O)cc2OC[C@@H](C)N(C(=O)Cc2ccccn2)C[C@@H]1C | 2 | 0 | 0 | 0
O=C(NCc1ccccc1)c1ccc2nnsc2c1 | 3 | 2 | 0 | -1
Cc1noc(C)c1NC(=O)N(C)C[C@@H]1Oc2ccc(NS(=O)(=O)c3ccccc3)cc2C(=O)N([C@@H](C)CO)C[C@H]1C | 0 | 3 | 0 | -4
COc1ccccc1CNc1nc2cc(-c3ccc(OC)c(OC)c3)sc2c(=O)n1C | 5 | 7 | 0 | 20*
